Each structure is given as a SMILES string. In all, about 1,100 compounds went through this assay and about 420 (38%) were called active. A selection follows. A number with no mark means an inactive call. No stated cut-off is given here; in the data, active means inhibition above about 29%; inactive means the rest.

One may read the inhibition as the change of the read-out against control, counted positive when it falls.

Chain of Orexin/Hypocretin receptor type 1 (Homo sapiens) (O43613 whole entry, looked up): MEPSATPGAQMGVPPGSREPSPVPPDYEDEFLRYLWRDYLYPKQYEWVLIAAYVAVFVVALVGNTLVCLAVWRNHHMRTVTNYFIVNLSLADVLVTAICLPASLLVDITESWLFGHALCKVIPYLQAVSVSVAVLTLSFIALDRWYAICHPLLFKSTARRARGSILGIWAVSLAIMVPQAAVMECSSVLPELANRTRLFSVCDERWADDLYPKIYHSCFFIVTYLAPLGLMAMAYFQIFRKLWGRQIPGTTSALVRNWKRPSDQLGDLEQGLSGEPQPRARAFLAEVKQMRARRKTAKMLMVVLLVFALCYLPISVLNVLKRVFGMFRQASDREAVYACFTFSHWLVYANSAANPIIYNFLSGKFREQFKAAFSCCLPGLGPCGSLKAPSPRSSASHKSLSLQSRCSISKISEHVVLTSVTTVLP

The test concerns the target Orexin/Hypocretin receptor type 1 (Homo sapiens) (UniProt O43613). Description: OX1R (HCRTR1) antagonists, confirmation, fluorescence, CHO/OX1R cells, Fluo-8 calcium, orexin A (AID 492963).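 Further: 0% = agonist challenge alone and 100% = reference antagonist.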 Particulars: orexin A calcium Fluo-8 fluorescence, at 5 µM, hits give high values.
For `CCCCC(=O)NNC(=S)NC(=O)C(c1ccccc1)c1ccccc1`, the inhibition was 58.6% (active).
The value for `COc1ccc(N2CC(C(=O)NCCN3C(=O)S/C(=C\c4cccnc4)C3=O)CC2=O)c(OC)c1` (stereo not given) was 26.6%; that for `CCCCCCCC(=O)NC(Nc1ccccc1OC)C(Cl)(Cl)Cl` (stereo not given) was -23.5%.
The same measure for `Cc1ccc(NC(=O)COc2ccc(-n3ccnc3)cc2)cc1Cl`: 22.1%; for `O=C(N/N=C/c1c(Cl)[nH]c2ccccc12)c1sc2ccccc2c1Cl`: 79% (active); for `CCOC(=O)N1CCN(C(=O)c2ccc(S(=O)(=O)Nc3cccc(C(F)(F)F)c3)cc2)CC1`: 15.2%.
The value for `CCOC(=O)N1CCN(c2cc(C)c([N+](=O)[O-])cc2F)CC1` was 17.3%; that for `Cc1ccc2c(C)c(C(=O)N(C)CCC3CCCCO3)oc2c1C` (stereo not given) was -17.4%; that for `CC1CCCN(CC(O)COCc2ccccc2)C1` (stereo not given) was 5.05%.
Turning to `O=C(Cn1[nH]c(=O)c2ccccc2c1=O)Nc1cccc(-c2nnc3n2CCCCC3)c1`, the inhibition is 24.9%.
The same measure for `O=C(Nc1cccc(NC(=O)N2CCN(c3ccccc3)CC2)c1)N1CCN(c2ccccc2)CC1`: 37.3% (active); for `C/C(N)=C(/C#N)C(=O)COC(=O)c1cc(-c2ccc(C)cc2)nc2ccccc12`: -4.02%; for `O=C1C=C(c2ccc(Cl)cc2)C(=O)N1Nc1ccccc1`: 57% (active).
`COc1cccc(C(=O)NC(=O)Nc2nc(C)cc(C(F)(F)F)n2)c1`: the inhibition is 35% (active).
Take `S=c1[nH]nc(-c2cc(-c3ccccc3)n[nH]2)n1/N=C/c1c2ccccc2cc2ccccc12`: the inhibition was 38.1% (active).
The same measure for `O=C(OC1CCOC1=O)c1ccc(-c2nc3ccccc3s2)s1` (stereo not given): 43.4% (active); for `CCC(=O)N(C)C(c1ccccc1Cl)c1nnnn1-c1c(C)cccc1C` (stereo not given): 21.7%; for `COCc1c(C(=O)OCC(=O)Nc2ccc(OC(F)F)cc2)oc2ccccc12`: 26.3%.
The same measure for `N#CC(=C1SC=CS1)c1nc(-c2ccccc2)cs1`: 87.3% (active); for `Cc1ccc(S(=O)(=O)N2CCN(c3ncnc4ccccc34)CC2)cc1`: 15%; for `Cc1cc(-c2ccc(C)c(S(=O)(=O)NC(C)Cc3ccco3)c2)on1` (stereo not given): 0.43%.
For `CC(=O)Nc1cccc(OCC(=O)/C=C2\N(C)c3ccccc3C2(C)C)c1`, the inhibition was 15.6%.
The same measure for `N#C/C(=C1\CCCN1)c1nc(-c2ccccc2)cs1`: 40% (active); for `CCCN(CC(=O)Nc1ccccc1OC)C(=O)CCC(=O)c1ccc(F)cc1`: 1.45%; for `Nc1nc(COC(=O)CCC(=O)c2ccc(Cl)cc2)nc(Nc2ccccc2)n1`: 19.1%.
The same measure for `Cc1cc(C(=O)NC2CCCc3c2cnn3-c2cccc(C)c2C)c(C)o1` (stereo not given): 27.6%.
On to `O=C(NC(Cc1c[nH]c2ccccc12)C(=O)N/N=C/c1ccc(Br)cc1)c1cccs1` (stereo not given), for which the inhibition was 55.8% (active).
The same measure for `COC(=O)c1sccc1NC(=O)CSc1ccccc1NS(=O)(=O)c1cc(Cl)ccc1Cl`: 21.5%; for `COc1ccc2sc(-c3ccc(N(C)C)cc3)c(C#CCO)c2c1`: 25.9%; for `CCOc1cc(/C=C(\C#N)c2nc(-c3cccs3)c(NC(C)=O)s2)ccc1O`: 18%.
The value for `COc1cc2ccccc2cc1C(=O)Nc1ccc(N2CCOCC2)cc1` was -1.28%.
With `COc1cccc(/C=N/Nc2cc(C)nc(-c3ccccc3O)n2)c1O`, the inhibition was 69.7% (active).
The value for `CN(c1ccccc1)S(=O)(=O)c1cccc(NC(=O)Cc2ccc(Cl)cc2)c1` was 26%; that for `O=C(Nc1cccc2cccnc12)c1cccc(N2C(=O)CCC2=O)c1` was 33.2% (active); that for `NC(=O)C1=C[C@@H](c2ccc3c(c2)OCO3)C[C@@H](OCCCCO)O1` was 1.6%.
The value for `CC1(C)C2CC=C(/C=N/NC(=O)C3CC3)C1C2` (stereo not given) was -24.5%; that for `O=C(N/N=C/c1sc(N2CCCCC2)nc1-c1cccs1)c1cccnc1` was 48.1% (active); that for `COc1cc(CN2CC(C)CC(C)C2)cc([N+](=O)[O-])c1O` (stereo not given) was -4.4%.
The same measure for `Cc1cc(C)cc(NC(=O)C2CCCN2S(=O)(=O)c2cccc3cccnc23)c1` (stereo not given): 62.9% (active).
Take `CCOC(=O)c1cccc(NC(=O)CN(c2ccc(C)cc2)S(=O)(=O)c2c(C)noc2C)c1`: the inhibition was 5.21%.
As to `CCOc1ccc(CCNC(=O)C(CC)n2nc(C)n3c(cc4sccc43)c2=O)cc1OCC` (stereo not given), the inhibition is 25.3%.
Take `N#C/C(=C/c1ccc(N2CCCCC2)o1)C(=O)NCCc1c[nH]c2ccccc12`: the inhibition was 48.7% (active).
The same measure for `CC(C)(C)NC(=O)CN(C(=O)c1csnn1)c1ccccc1-c1ccccc1`: 18.8%; for `CCCc1nc2c(c(=O)c3ccccc3n2C)c(=O)n1C1CCCCCC1`: 9.14%.
In the case of `CC(Oc1ccc2ccccc2c1)C(=O)NNC(=S)NC(=O)c1ccco1` (stereo not given), the inhibition was 5.25%.
Take `COc1ccc2[nH]cc(/C=C(/C#N)S(=O)(=O)c3ccccc3)c2c1`: the inhibition is 8.34%.
Regarding `CCOc1ccc(/C=C/C(=O)OCC(=O)c2ccccc2OC)cc1OC`, the inhibition was 36.1% (active).
For `COc1ccc(/C=C/C(=O)c2ccc(NS(=O)(=O)c3ccc(C)cc3)cc2)cc1O`, the inhibition was 42.2% (active).
The value for `O=C(CCCN1CCc2[nH]c3ccc(F)cc3c2C1)c1ccc(F)cc1` was 26.4%; that for `Cc1cccc(NC(=O)Nc2cccc(Oc3c(F)c(F)c(F)c(F)c3F)c2)c1` was 12.1%; that for `CCn1c(SCC(=O)c2ccc3ccccc3c2)nnc1-c1cccs1` was 29.5% (active).
The value for `CCOC(=O)c1c(-c2ccc(C)cc2C)csc1NC(=O)CSc1nnnn1C` was -17.1%; that for `COc1ccccc1CNC(=O)C1CCCN(S(=O)(=O)c2cccc3cccnc23)C1` (stereo not given) was -1.33%; that for `Cc1cc(N2CCCC2=O)cc(C)c1S(N)(=O)=O` was 1.01%.
The same measure for `Cc1ccccc1S(=O)(=O)N1[C@@H](c2cccc(Cl)c2)C(C(=O)O)=CC[C@H]1c1ccc(Cl)cc1`: 43.3% (active); for `CCc1ccccc1OCC(=O)Nc1ccc(C)c(S(=O)(=O)N2CCCCCC2)c1`: 5.4%; for `Cn1c(N)c(C(=O)COC(=O)c2ccc3ccccc3c2)c(=O)n(C)c1=O`: 30.5% (active).
Turning to `N#Cc1nc(-c2cccc3ccccc23)oc1N`, the inhibition was 40.6% (active).
Take `O=C1c2ccccc2S(=O)(=O)N1CC(O)Cn1c2ccccc2c2ccccc21` (stereo not given): the inhibition was 29.4% (active).
The same measure for `S=C(NCc1ccc(Cl)cc1)NC12CC3CC(CC(C3)C1)C2`: 10.8%.
The same measure for `N/C(=N\OC(=O)Nc1ccc(Cl)c(Cl)c1)c1ncc(C(F)(F)F)cc1Cl`: 29% (active); for `COc1cccc(/C=N/NC(=O)c2[nH]nc3c2CCc2ccccc2-3)c1O`: 20.3%; for `C=CCn1c(SCC(=O)Nc2nc3ccccc3s2)nnc1-c1ccccc1O`: 48% (active).
The same measure for `c1coc(CNc2ncnc3ccccc23)c1`: 24.7%; for `Cc1cccc(NS(=O)(=O)c2cccc(C(=O)NNC(=O)c3ccccc3O)c2)c1`: 14.2%.
